Target: PEG-3 (UniProt Q6IN02)
Assay: Peg3 promoter luciferase inhibitors, potency, dose response, cell-based, HeLa, CREF/GAPDH counter-screen panel (AID 624167)
Settings: CREF/GAPDH counter-screens; HeLa PEG-Prom luciferase reporter, overnight, run 1, dose range 1, at 100 µM (top of the series) unless noted

Sequence of PEG-3 (Q6IN02 whole entry, looked up): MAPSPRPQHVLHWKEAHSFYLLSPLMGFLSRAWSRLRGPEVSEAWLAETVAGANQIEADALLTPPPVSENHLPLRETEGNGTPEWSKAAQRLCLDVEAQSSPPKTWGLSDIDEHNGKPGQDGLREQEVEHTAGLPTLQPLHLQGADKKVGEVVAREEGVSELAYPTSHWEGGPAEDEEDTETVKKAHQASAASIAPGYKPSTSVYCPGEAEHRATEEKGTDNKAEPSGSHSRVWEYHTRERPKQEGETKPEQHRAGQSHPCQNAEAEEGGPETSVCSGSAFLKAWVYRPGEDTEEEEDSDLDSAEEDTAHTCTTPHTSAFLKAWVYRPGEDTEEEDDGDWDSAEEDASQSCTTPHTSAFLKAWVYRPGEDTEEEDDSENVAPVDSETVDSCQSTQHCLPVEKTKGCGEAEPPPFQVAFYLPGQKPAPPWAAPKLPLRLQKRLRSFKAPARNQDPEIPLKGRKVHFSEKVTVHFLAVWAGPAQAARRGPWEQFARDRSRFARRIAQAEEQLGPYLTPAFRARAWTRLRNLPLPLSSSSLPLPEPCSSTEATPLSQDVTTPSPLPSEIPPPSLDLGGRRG

Q: How did the inhibition turn out when CCCN(CC(=O)Nc1cc(Cl)cc(Cl)c1)CC(=O)Nc1ccc(F)c(F)c1F was run?
A: The inhibition was 101%.

Q: COc1ccc(Nc2oc(COc3ccccc3OC)nc2C#N)cc1 was tested. Which inhibition did it give?
A: The inhibition was 69.9%.

Q: Which inhibition does the source give for O=C(Cn1ncc(Cl)c(Cl)c1=O)N1CCN(Cc2ccccc2)CC1 here?
A: The inhibition was 95.2%.

Q: CC(=O)c1c(NCCc2ccccc2)nc(=S)n(-c2ccccc2)c1C was tested. Which inhibition did it give?
A: The inhibition was 99.6%.

Q: With Cc1nc(-c2ccc(F)cc2)c(CC(=O)N(C)CC(=O)Nc2ccc(Cl)c(C(F)(F)F)c2)s1 as the compound, how does the inhibition read?
A: The inhibition was 99.8%.

Q: How did the inhibition turn out when CCOC(=O)c1c(NC(=O)CSc2nnnn2-c2ccccc2OCC)sc2c1CC(C)(C)NC2(C)C was run?
A: The inhibition was 98.8%.

Q: With Cc1cc(/C=c2/sc3nc4ccccc4n3c2=O)c(C)n1-c1ccccn1 as the compound, how does the inhibition read?
A: The inhibition was 84.1%.

Q: For Cc1c(C(=O)N2CCN(c3ccc(F)cc3)CC2)sc2ncnc(N3CCN(c4ccccn4)CC3)c12, which inhibition is on record?
A: The inhibition was 67.2%.

Q: For C/C(=N\N=C(N)N)c1ccc(Cl)cc1Cl, which inhibition is on record?
A: Its inhibition is 99.4%.

Q: For O=c1cc2oc3cc(O)c(O)cc3c(-c3ccccc3[N+](=O)[O-])c-2cc1O, which inhibition is on record?
A: Its inhibition is 93.5%.

Q: NCCc1c(-c2ccccc2)n(-c2ccccc2)c2ccccc12 was tested. Which inhibition did it give?
A: The inhibition was 97.5%.

Q: With C[C@@H]1[C@H]2[C@@H]3CC[C@@H](C3)[C@H]2CN[C@H]1c1cn(Cc2ccccc2)c2ccccc12 as the compound, how does the inhibition read?
A: The inhibition was 99.2%.

Q: COc1ccc(-n2cc(CNC3CCN(C)CC3)c(-c3cccc(F)c3)n2)cc1 was tested. Which inhibition did it give?
A: The inhibition was 100%.

Q: How did the inhibition turn out when COCOCCn1cc(CN2CCS(=O)(=O)N(Cc3ccc(-c4ccc(Cl)c(Cl)c4)cc3)C(C(C)C)C2=O)nn1 (centres undefined) was run?
A: The inhibition was 92.6%.

Q: With Cc1nn(-c2ccccc2)c2c1C(c1ccc([N+](=O)[O-])cc1)N1C(=N2)C(=O)Nc2ccccc21 (centres undefined) as the compound, how does the inhibition read?
A: Its inhibition is 10.2%.

Q: COc1ccccc1NC(=O)c1cc(-c2cc(OC)c(OC)c(OC)c2)nc2ccccc12 was tested. Which inhibition did it give?
A: Its inhibition is 47.9%.

Q: Which inhibition does the source give for COc1ccc(CN(C)C(=O)C(Cc2ccccc2)NC(=O)c2ccccc2)cc1F (centres undefined) here?
A: The inhibition was 99.1%.

Q: For CC(C)CC(N)c1csc(NC(=O)Nc2ccccc2C(C)(C)C)n1 (centres undefined), which inhibition is on record?
A: Its inhibition is 102%.

Q: How did the inhibition turn out when CC(C)CC(N)c1csc(Nc2ccc(C(=O)c3ccccc3)cc2)n1 (centres undefined) was run?
A: The inhibition was 102%.

Q: COc1ccc(-c2cc(C(=O)N3CCN(c4ccccc4F)CC3)c3ccccc3n2)c(OC)c1 was tested. Which inhibition did it give?
A: Its inhibition is 27.3%.

Q: How did the inhibition turn out when CN(C)CCNc1ncnc2c1sc1nc(N3CCOCC3)c3c(c12)CC(C)(C)SC3 was run?
A: Its inhibition is 98%.

Q: How did the inhibition turn out when O=C1N[C@@H](c2ccccc2)COC(=O)[C@@H](Cc2ccc(F)cc2)CC/C=C/C[C@H]1CC(=O)N(CCO)Cc1ccccc1 was run?
A: Its inhibition is 95.6%.

Q: For CN(CC(=O)Nc1ccc(Cl)c(C(F)(F)F)c1)C(=O)c1cc(-c2ccncc2)nc2ccccc12, which inhibition is on record?
A: The inhibition was 102%.

Q: Which inhibition does the source give for CCN1CCN(c2ncc(C(=O)Nc3cc(Cl)ccc3OC)c3ccccc23)CC1 here?
A: The inhibition was 100%.

Source: PubChem BioAssay
